Assay results from article PMC4336329 (PLoS ONE, 2015).
Among all 310,000 compounds or so, about 14,000 (4.5%) showed an effect of 50% or more. The effect is printed as a negative number. Shown is part of a subset that was picked to be rich in strong results.

molecular target: human ether-à-go-go-related gene (hERG) potassium channel (human, UniProt Q12809); assay: primary screen, population patch clamp on CHO cells stably expressing hERG; higher = less effect of the substance
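Also: peak tail current of the secondary pulse compared with the same well before compound.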

Sequence of human ether-à-go-go-related gene (hERG) potassium channel (Q12809 whole entry, looked up): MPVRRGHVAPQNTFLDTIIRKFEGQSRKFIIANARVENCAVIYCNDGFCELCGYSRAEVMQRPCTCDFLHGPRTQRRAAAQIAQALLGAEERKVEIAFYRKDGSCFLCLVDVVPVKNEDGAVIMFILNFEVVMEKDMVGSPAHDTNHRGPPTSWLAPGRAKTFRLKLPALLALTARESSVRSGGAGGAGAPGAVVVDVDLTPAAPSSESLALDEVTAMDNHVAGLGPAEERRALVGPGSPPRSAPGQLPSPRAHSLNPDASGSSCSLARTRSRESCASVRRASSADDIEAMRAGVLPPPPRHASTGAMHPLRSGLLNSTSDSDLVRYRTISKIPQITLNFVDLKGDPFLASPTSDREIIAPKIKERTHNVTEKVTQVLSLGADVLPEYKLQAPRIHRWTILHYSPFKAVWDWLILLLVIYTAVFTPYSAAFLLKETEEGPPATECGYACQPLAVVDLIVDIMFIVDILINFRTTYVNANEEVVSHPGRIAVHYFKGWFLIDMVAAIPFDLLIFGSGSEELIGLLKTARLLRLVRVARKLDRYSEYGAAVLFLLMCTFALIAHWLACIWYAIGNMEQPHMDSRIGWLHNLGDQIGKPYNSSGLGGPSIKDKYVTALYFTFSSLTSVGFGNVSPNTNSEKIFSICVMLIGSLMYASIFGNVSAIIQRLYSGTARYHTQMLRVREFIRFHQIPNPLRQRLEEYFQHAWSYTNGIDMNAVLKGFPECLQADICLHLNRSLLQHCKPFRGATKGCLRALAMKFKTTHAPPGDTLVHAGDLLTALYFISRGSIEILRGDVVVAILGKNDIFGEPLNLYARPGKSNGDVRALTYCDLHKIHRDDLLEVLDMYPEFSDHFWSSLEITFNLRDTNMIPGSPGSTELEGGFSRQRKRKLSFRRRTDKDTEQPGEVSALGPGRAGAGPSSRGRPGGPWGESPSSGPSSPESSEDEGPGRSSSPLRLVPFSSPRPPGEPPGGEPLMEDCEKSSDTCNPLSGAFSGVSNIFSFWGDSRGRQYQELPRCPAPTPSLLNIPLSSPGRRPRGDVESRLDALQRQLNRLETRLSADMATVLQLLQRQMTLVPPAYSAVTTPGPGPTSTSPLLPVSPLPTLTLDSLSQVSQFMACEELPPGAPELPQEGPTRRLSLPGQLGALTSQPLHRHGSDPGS

Structure (SMILES)	hERG current change (%, negative = inhibition) at 10uM [%]
O=C(NC1CCCC1)C(c1ccc(F)cc1)N(C(=O)c1csnn1)C1CCCC1 (stereo not shown)	9.14
COc1cccc(CNC(=O)Nc2cccs2)c1	11
CC1(C)C2CCC1(C)C(OC(=O)CCn1ccnc1)C2 (stereo not shown)	-25.5
O=C(NCCCn1ccnc1)C(Cc1ccc([N+](=O)[O-])cc1)N1C(=O)c2ccccc2C1=O (stereo not shown)	-62.3
O=S(=O)(Nc1nc2cc3c(cc2nc1Cl)OCCO3)c1ccccc1	-15.5
CC(C)(C)c1ccc(-c2nnc(NC(=O)c3ccccc3)s2)cc1	-13.6
Cc1nc2ccc(NC(=O)c3cccs3)cc2c(=O)n1Cc1ccc(Cl)cc1	9.84
O=C(/C=C/c1ccccc1)NC1CC2CCC1C2 (stereo not shown)	5.72
Cl.c1ccc(-c2ccccc2OCCOCCN2CCc3ccccc3C2)cc1	-28.7
Brc1ccc(-c2c[n+]3c(n2-c2ccccc2)SCC3)cc1.[Br-]	-49.4
CCOc1ccc(Cl)cc1S(=O)(=O)NC1CCCC1	-3.26
Cn1c(Cc2cccs2)nnc1SC/C=C/c1ccccc1	-0.882
Cc1ccc(C(=O)c2ccccc2C(=O)OCC(=O)NCCc2ccccc2)cc1	-52.5
CCOCCCn1c(SCC(=O)N2CCOCC2)nc2ccccc2c1=O	-36
Cc1ccc(Sc2ncnc3onc(C)c23)cc1	4.79
Cc1cc(C)cc(OCC(=O)Nc2ccc(N3CCOCC3)cc2N2CCOCC2)c1	-6.54
Cc1cc(NC(=O)c2cc(CC(C)C)on2)no1	7.66
COc1ccc(Br)cc1C1Nc2cccc3cccc(c23)N1	20.2
O=C(c1ccccc1)N1CCN(Cc2ccc3c(c2)OCO3)CC1	11.5
CC(C)NC(=O)NC(=O)CSc1ncccn1	15.7
CC(c1ccccc1)N1C(=O)c2ccc(C(=O)NCc3cccnc3)cc2C1=O (stereo not shown)	-18.4
CCOC(=O)C(C(=O)OCC)C(C)(C)/C(C)=N\Nc1ccc([N+](=O)[O-])cc1[N+](=O)[O-]	-40.8

Structure (SMILES)	hERG current change (%, negative = inhibition) at 10uM [%]
CN(CC(=O)Nc1cccc([N+](=O)[O-])c1)S(=O)(=O)c1ccccc1	-51.9
COc1ccc(S(=O)(=O)NCC2CCCN(Cc3ccc(C)o3)C2)cc1 (stereo not shown)	-25.5
CC(C)Cc1nc(SCC(=O)NCC2CCCO2)c2c(=O)n(C)c(=O)n(C)c2n1 (stereo not shown)	-0.141
Cc1ccc(NC(=O)CCC(=O)c2cccs2)cc1F	2.31
Cc1ccccc1Cn1nc(C)c(NC(=O)c2nc3n(n2)C(C(F)F)CC(C)N3)c1C (stereo not shown)	0.0862
Cc1nc2c(-c3ccc(F)cc3)c(C)nn2c(C)c1CCC(=O)NCCN1CCOCC1	-24.3
CCCC12CN3CC(C)(CN(C1)C3c1cccs1)C2=O (stereo not shown)	-7.68
O=C(c1ccco1)N1CCN(Cc2nnc(-c3ccccc3F)o2)CC1	9.67
O=C(OCCCN1CCCCC1)c1ccc(O)cc1	-54.6
CC(=O)Nc1ccc(N(C(=O)c2cnccn2)C(C(=O)NC2CCCCC2)c2ccc(F)cc2)cc1 (stereo not shown)	0.645
c1ccc(N(c2ccccc2)c2nc(-n3ccnc3)nc(-n3ccnc3)n2)cc1	-24.2
Cc1ccc(NC(=O)NCC(c2ccccc2)N(C)C)cc1 (stereo not shown)	12.4
Cc1cc(NC(=O)CSc2nc(-c3ccc(Br)cc3)nc3c2c(=O)n(C)c(=O)n3C)no1	-8.93
COc1cc2c(cc1OC)C(c1ccccc1F)OC(=O)C2 (stereo not shown)	6.96
NC(=O)c1ccccc1N=Cc1cccnc1	-21
Cc1nc2cc(C(F)(F)F)ccc2n1C1CCN(Cc2nnnn2Cc2ccc3c(c2)OCO3)CC1	-54.1
CC(C)c1ccc(N=C2N=C(N)c3ccccc32)cc1	-59.2
COc1ccc(-c2cc(NCc3ccccn3)n3ncnc3n2)cc1	-23.5
Cc1ccccc1NC(=O)Nc1ccc2c(c1)CCC2	24.4
CCOC(=O)C1CCN(Cc2ccc(OCc3ccccc3)cc2)CC1.O=C(O)C(=O)O	-62
COCCNCC(=O)NC12CC3CC(CC(C3)C1)C2	8.91
CCOC(=O)c1ccc(NC(=O)CSc2nnc(-c3cccs3)n2CC)cc1	5.69

Structure (SMILES)	hERG current change (%, negative = inhibition) at 10uM [%]
O=C(Nc1ccc(S(=O)(=O)Nc2nccs2)cc1)c1cc(-c2ccncc2)nc2ccccc12	10.1
NC(=O)[C@@H]1CC2(CC(c3cccc(NC(=O)COc4ccc(Cl)cc4)c3)=NO2)CN1C(=O)COc1ccc(Cl)cc1 (stereo partly shown)	-29.4
CCOc1ccc(-n2c(-c3ccc(Br)cc3)c[n+]3c2CCCCC3)cc1.[Br-]	-77.7
CN(C)c1ccc(C(=O)N2CCCC(N3CCN(Cc4ccc5c(c4)OCO5)CC3)C2)cc1 (stereo not shown)	-82.3
CCOC(=O)C1CCN(C(=O)c2cc(S(=O)(=O)N3CCOCC3)c(Cl)cc2Cl)CC1	-50.1
CN(c1ccccc1)c1nc(N)c([N+](=O)[O-])c(NCc2ccccc2)n1	17.6
O=C(c1cccs1)N1CCCC(N2CCN(c3cccc(C(F)(F)F)c3)CC2)C1 (stereo not shown)	-68.4
CC(=O)c1ccc(NC(=O)/C(=C\c2cccs2)NC(=O)c2ccco2)cc1	17.9
CCC1Oc2ccccc2N(CC(=O)NCCCN2CCOCC2)C1=O (stereo not shown)	-4.71
O=C(COc1cccc(Cl)c1)NCc1ccccc1	18.9
COc1cc(C(CCN2CCN(c3ccccc3)CC2)c2c(OC)cc(OC)c3ccc(=O)oc23)cc(OC)c1OC (stereo not shown)	-8.86
O=C(CC12CC3CC(CC(C3)C1)C2)N1CCOCC1	-1.47
COc1cccc(NC(=S)N(CCCN2CCCC2)Cc2ccco2)c1	-46.3
CCOC(=O)C1CCN(C(=O)c2cc(S(=O)(=O)N3CCCCCC3)ccc2OC)CC1	-50.8
Cc1coc2c(C)c3oc(=O)c(CCC(=O)NCCN4CCOCC4)c(C)c3cc12	-24.6
CCOC(=O)C1(c2ccccc2)CCN(CCC(C#N)(c2ccccc2)c2ccccc2)CC1.Cl	-25
CC(=O)NCCC(=O)N1CCc2c([nH]c3ccccc23)C1c1cccc(Cl)c1 (stereo not shown)	-24.2
Cc1ccc(C)c(S(=O)(=O)N2CCN(C(=O)CNC(=O)c3ccc4ccccc4c3)CC2)c1	-28.1
Cc1ccc(NC(=O)N(CCCN2CCOCC2)Cc2cccs2)cc1C	-47.6
CCCC[N+]12C3C[C@H](C4[C@H](O)[C@]5(C[C@@H]41)c1ccccc1N(C)[C@@H]35)[C@H](CC)[C@H]2O.[I-] (stereo partly shown)	-56.4
CC(NCCc1ccc(O)cc1)C(O)c1ccc(O)cc1.Cl (stereo not shown)	5.08
O=C(CCC(=O)Nc1ccccc1)NNC(=O)C(c1ccccc1)c1ccccc1	-0.585

Structure (SMILES)	hERG current change (%, negative = inhibition) at 10uM [%]
COCCn1c(CN2CCN(c3ccccc3)CC2)nc2c1c(=O)n(C)c(=O)n2C	-13.8
COc1ccc(C(=O)c2oc3ccc(OC)cc3c2NC(C)=O)cc1	27.6
COC(=O)c1ccc(/C=N/NC(=O)CC(=O)NCC(C)C)cc1	20.5
Cl.c1ccc2c(c1)oc1c(NCCCn3ccnc3)ncnc12	-58.7
COc1ccc(C2=NOC(C(=O)N3CCN(C(=O)c4ccco4)CC3)C2)cc1OC (stereo not shown)	0.127
COC(=O)[C@@]1(Cc2ccc(OC)cc2)[C@H]2c3cc(C(=O)N4CCCC4)n(C[C@H](O)CO)c3C[C@H]2CN1C(=O)c1ccccc1	-1.32
O=c1[nH]c(=S)n(Cc2ccc(F)cc2)c(O)c1C=NCCCn1ccnc1	-60.3
CC(OCC(O)CN1CCCCC1CCO)c1ccc(Cl)cc1 (stereo not shown)	4.2
Cc1cccc(C)c1NC(=O)CSc1nnc(Cn2nnc(-c3ccccc3)n2)n1-c1ccccc1	-22.3
CCN(CC)CCCNC(=S)N(Cc1cccnc1)Cc1cc2cc(C)cc(C)c2[nH]c1=O	22.9
COc1ccc(C(C)N2CC34C=CC(O3)C(C(=O)O)C4C2=O)cc1 (stereo not shown)	8.42
C=CCn1c(SCc2ccc(C(=O)Nc3ccccc3)cc2)nnc1-c1ccccc1	-5.06
CCOC(=O)c1c(CN(C)C)n(-c2ccccc2)c2cc(Br)c(O)cc12.Cl	-75.8
O=C(CNC(=O)c1ccco1)NCC(=O)OCc1cccc(C(=O)Oc2ccccc2)c1	-3.88
O=C1CCCC/C1=C/NCc1ccc(F)cc1	6.07
COc1ccc(C(O)(CCc2ccccc2)CCN2CCCCC2)cc1.Cl (stereo not shown)	-17.5
COc1ccc2c(c1)c(C(=O)N/N=C/c1ccc(Br)cc1)c(C)n2C	-64.1
COc1ccc(N2C(=O)CC(N3CCN(S(=O)(=O)c4cc(C)ccc4C)CC3)C2=O)cc1 (stereo not shown)	-6.8
CN1/C(=C/c2cccc[n+]2C)Sc2ccccc21.[I-]	-22.7
CCCn1c(SC(C)C(=O)N2CCOCC2)nc2ccc(Br)cc2c1=O (stereo not shown)	-56.1
COCc1c(C(=O)N2CCN(S(=O)(=O)c3ccccc3Cl)CC2)oc2ccccc12	-13.9
COc1ccc2[nH]c3c(c2c1)CCNC3(C)CCc1ccc(Cl)nc1 (stereo not shown)	-51.6
